ATXN2 expr inh = inhibitors of ATXN2 expression; 360,000 compounds, 0.72% hits; AID 1745845; HEK-293 ATXN2-luciferase reporter, luminescence, 24 h; Potency, µM (series often up to 57 µM), without a hit: at the highest dose activity change, negative = inhibition, actives largely listed as inhibitors; further: on the % scale 0 is the no-effect control and ±100 the full control effect; nearly all actives have a fitted effect of over 55% in size
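qHTS (up to 57 uM final) was run with 24 h compound exposure of reporter cells at 37 °C. Each well was multiplexed: SteadyGlo luminescence measured ATXN2-luciferase expression after a fluorogenic Gly-Phe-AFC viability readout (25 uM final).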
KB-V1 cytotox = KB-V1 MDR subline cytotoxicity; KB-V1 MDR cells viability, CellTiter-Glo, 72 h; Potency, µM (doses to about 46.1 µM), actives largely listed as cytotoxic; 400,000 compounds, 3.4% hits; further: on the % scale 0 is the no-effect control and ±100 the full control effect; nearly all actives have a fitted effect of over 60% in size
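Following 72 h at 37 degrees C with compound, KB-V1 cell viability was read by CellTiter-Glo luminescence, medium being phenol-red-free DMEM plus 10% FBS; concentration-response parameters came from normalized, curve-fitted qHTS data.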
HT1080 IDH1KD tx = HT-1080 IDH1 knockdown cell toxicity (counter line); HT-1080 IDH1 knockdown viability, ATP luminescence, 48 h; Potency, µM (titrated, usually from 46.1 µM), for inactives: at the highest dose activity, negative = toxicity, usual class: cytotoxic; 360,000 compounds, 2% hits;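 further: 0% = DMSO wells and -100% = cell-free medium wells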
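Viability of IDH1-knockdown HT-1080 fibrosarcoma cells was assessed by CellTiter-Glo after 48 h at 37 °C with titrated compound; concentration-effect curves were classified by fit quality and response size.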
ATXN viability = reduces viability in counter-screen for ATXN expression inhibitors; Potency, µM (top dose mostly 56.7 µM), actives largely listed as cytotoxic; 400,000 compounds, 0.49% hits; AID 651635; S2 cells (HEK-293 line with an ATXN2-luciferase reporter) viability, CellTiter-Fluor protease fluorescence, 24 h; further: nearly all actives have a fitted effect of over 40% in size
HT1080-NT tox = kills 2HG-producing HT-1080-NT fibrosarcoma cells; 360,000 compounds, 1.6% hits; Potency, µM (doses to about 46.1 µM), without a hit: at the top dose activity, negative = less viability, actives largely listed as cytotoxic; HT-1080-NT fibrosarcoma viability, CellTiter-Glo ATP luminescence, 48 h;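 further: NT is the 2HG producing partner of a matched IDH1 knockdown line; 0% = DMSO-treated cells and -100% = media-only wells without cells; nearly all actives have a fitted effect of over 55% in size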
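Read-out is CellTiter-Glo luminescence after 10 minutes at room temperature, following 48 hours' compound treatment of HT-1080-NT cells (750 cells/well, RPMI, 5% FBS, 37 degrees C).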
KB-3-1 cytotox = KB-3-1 parental cell cytotoxicity; KB-3-1 viability, CellTiter-Glo ATP luminescence, 72 h; Potency, µM (doses to about 46.1 µM), most hits filed as cytotoxic; 400,000 compounds, 1.4% hits; further: on the % scale 0 is the no-effect control and ±100 the full control effect; nearly all actives have a fitted effect of over 60% in size
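Parental KB-3-1 adenocarcinoma cells in phenol-red-free DMEM with 10% FBS were pin-treated with compounds at several concentrations, incubated 72 h at 37 °C, and viability read by CellTiter-Glo luminescence; concentration-effect curves were fitted after normalization.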
* marks the source's active call; other numbers are inactive results; i = inactive; ? = inconclusive; . = not tested or not shown; [ ] = remark or other dose. Hits are enriched below; roughly 6.2% of the tested compounds scored in any of these assays. The call rests on the fitted dose curve; in most records, active means well fitted curve in the direction sought with a large enough effect; inconclusive means small, poorly fitted or top-dose-only effect, or another doubt; inactive means no such curve, though single readings can be large; an effect the other way counts as inactive or inconclusive. Potency means the concentration at half of the fitted maximal effect.

SMILES	ATXN2 expr inh	KB-V1 cytotox	HT1080 IDH1KD tx	ATXN viability	HT1080-NT tox	KB-3-1 cytotox
Cc1noc(C)c1COc1cccc(C(=O)OCC(=O)N2CC(=O)Nc3ccccc32)c1	37%	?	1.8µM*	i	?	1.5µM*
CCCC1=C(C(=O)OCC)C(c2ccc(F)cc2)n2ncnc2N1 (centres undefined)	1%	i	3%	?	5%	i
CCC(=O)OCC(=O)c1c(N)n(Cc2ccccc2)c(=O)n(C)c1=O	-4%	i	-3%	i	-1%	i
Cc1ccccc1C(=O)N1CCN(c2ccc(NC(=O)c3cccnc3)cc2)CC1	-15%	?	-8%	i	-2%	i
Fc1cccc(NCc2cccn2-c2nnc(N3CCOCC3)s2)c1	3%	i	.	i	.	i
CC(=O)Nc1cccc(C(=O)OCc2csc(CC(=O)Nc3ccccc3C)n2)c1	-6%	21µM*	-9%	i	0%	i
COCCCNc1oc(-c2ccc(COc3ccccc3C)o2)nc1C#N	?	i	.	?	.	i
O=C(c1nc2ccccc2[nH]1)c1ccccc1[N+](=O)[O-]	52%	i	2%	i	-1%	?
O=c1c2ccccc2cnn1-c1nc2ccccc2[nH]1	0.56µM*	?	3.7µM*	i	3.7µM*	?
O=S(=O)(c1ccccc1)c1nnn2c1nc(NCc1ccccc1)c1cc(Cl)ccc12	8%	i	.	i	.	i
Cc1cc(C)cc(C(=O)Nc2c(C(=O)Nc3ccccc3F)oc3ccccc23)c1	1%	i	.	i	.	i
CC(C)c1nc2ccccc2n1CC(O)COC1CCCCC1 (centres undefined)	1%	?	0%	i	1%	i
CCOc1ccccc1N1CCN(Cc2ccc(OC)c(OC)c2OC)CC1	-22%	18µM*	-28%	i	-3%	i
COP(=O)(OC)c1nc(-c2cccc3ccccc23)oc1NCc1ccccc1	-10%	12µM*	0%	i	-14%	?
COc1ccc(C)cc1-n1nnnc1SCc1cc(=O)n2cc(C)ccc2n1	-16%	7.3µM*	-16%	i	-2%	?
N#C/C(=C\c1c(Cl)cccc1Cl)c1nc2ccccc2[nH]1	1%	i	?	i	-19%	i
COc1ccc(OCC(O)CN2CCC(CN3C(=O)c4cccc5cccc(c45)C3=O)CC2)cc1 (centres undefined)	?	i	?	?	23µM*	i
CCN(CC)c1ccc(/C=N/N(c2ccccc2)c2ccccc2)c(O)c1	9%	16µM*	-12%	i	-3%	i
O=C(Nc1ccc(Cl)c(Cl)c1)Nc1ccccc1C(=O)O	16%	15µM*	?	?	?	?
Cc1ccc(OCCSc2nc3ccccc3n2CC(=O)N2CCOCC2)cc1C	2%	i	.	i	.	i
O=C(CSc1cccc2cccnc12)OCC(=O)c1ccc(Br)cc1	2%	?	-6%	i	-13%	i
CCOC(=O)c1c(NC(=O)c2cc(-c3ccc(Cl)s3)nc3ccccc23)sc(C(N)=O)c1C	?	i	1%	?	9%	?
CCN(CC)CCNC(=O)CCc1c(C)nc2c(c(C)nn2-c2ccc(C)cc2)c1C	?	i	?	i	18µM*	?

Screening results as filed in PubChem.
